Compounds with a hit are over-represented: about 3.3% of the library has one in this group of screens.
ERb SRC1 inh: inhibitors of ERβ-SRC1 coactivator interaction, primary screen, biochemical, TR-FRET, ERβ LBD, SRC-1 peptide | Estrogen receptor beta (Homo sapiens), Q92731 | TR-FRET ER-beta LBD / SRC1-Cy5 peptide binding; receptor agonist-loaded with 1 µM estradiol | inhibition, % at 25.6 µM | hit rate 1.3% among 86,000 | AID 633, 2007;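 active = compounds whose percent inhibition of the receptor-coactivator binding signal exceeds about 50% in the single-dose screen, limit read from the data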;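 also: 0% = receptor plus peptide wells without compound and 100% = peptide-only wells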
Plk1 PBD FP: Plk1 polo box domain binding inhibitors, primary screen, biochemical, fluorescence polarization; Serine/threonine-protein kinase PLK1 (Homo sapiens), P53350; Plk1 PBD phosphopeptide binding; inhibition, %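 (tested at about 20 µM)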; hit rate 0.13% among 97,000; AID 693, 2007; in the data active = inhibition above about 34%, passing the limit was not always enough
Target sequence (P53350 whole entry, looked up, the tested form may be a part): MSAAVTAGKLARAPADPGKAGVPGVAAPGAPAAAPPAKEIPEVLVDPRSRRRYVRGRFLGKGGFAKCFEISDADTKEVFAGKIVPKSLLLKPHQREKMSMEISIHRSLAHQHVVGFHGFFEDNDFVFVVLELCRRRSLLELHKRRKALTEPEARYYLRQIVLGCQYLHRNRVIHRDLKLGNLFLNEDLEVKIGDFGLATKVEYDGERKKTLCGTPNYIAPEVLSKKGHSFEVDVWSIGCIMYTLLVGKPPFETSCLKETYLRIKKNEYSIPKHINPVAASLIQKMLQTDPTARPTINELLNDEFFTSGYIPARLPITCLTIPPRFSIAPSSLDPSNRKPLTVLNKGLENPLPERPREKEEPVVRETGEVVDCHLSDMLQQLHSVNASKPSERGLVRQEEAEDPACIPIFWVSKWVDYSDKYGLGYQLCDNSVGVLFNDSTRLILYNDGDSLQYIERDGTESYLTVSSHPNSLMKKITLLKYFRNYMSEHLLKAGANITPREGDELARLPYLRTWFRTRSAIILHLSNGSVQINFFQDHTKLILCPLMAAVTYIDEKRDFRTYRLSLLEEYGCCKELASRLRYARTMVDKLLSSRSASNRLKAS
Smad3 FoxH1 inh: Smad3/FoxH1 peptide binding inhibitors, primary screen, biochemical, TR-FRET. Mothers against decapentaplegic homolog 3 (Homo sapiens), P84022. TR-FRET Smad3/Dy647-FoxH1 peptide binding, europium anti-His. inhibition, % at 25 µM. hit rate 0.29% among 88,000;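 active = compounds that reduce the energy-transfer binding signal between the protein and its labelled peptide by more than half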;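 also: 0% = Smad3 plus labelled peptide maximal FRET and 100% = peptide-only background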
ERa SRC1 pot: enhancers of ERα–SRC-1 coactivator binding, primary screen, biochemical, TR-FRET, ERα LBD, low estradiol; TR-FRET ERalpha-LBD/SRC-Cy5 coactivator binding, 2 h; 100 = basal binding, no effect; hit rate 1.3% among 86,000; Estrogen receptor (Homo sapiens), P03372; AID 639, 2007; coactivator binding (% of control), % at 25.6 µM; in the data active = activity above about 200%;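 also: binding measured in presence of low estradiol as agonist stimulus; 0% = peptide alone without receptor and 100% = receptor with peptide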
ERa SRC1 inh: ERα–SRC-1 coactivator interaction inhibitors, primary screen, biochemical, TR-FRET, ERα LBD, estradiol-bound. TR-FRET ER-alpha LBD / SRC-1 peptide. hit rate 1.7% among 86,000. inhibition, % at 25.6 µM; in the data active = inhibition above about 50%;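 also: 0% = receptor plus peptide control and 100% = peptide only without receptor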
PLK1 inh: human PLK1 kinase inhibitors, primary screen, biochemical, TR-FRET; AID 619, 2007; hit rate 0.53% among 97,000; Serine/threonine-protein kinase PLK1 (Homo sapiens), P53350; recombinant PLK1 kinase, TR-FRET peptide phosphorylation; inhibition, % at 10 µM;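 active = inhibition of 50% or more in the single-concentration screen; inactive = inhibition below 50%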;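 also: 0% = DMSO max control and 100% = H-89 dihydrochloride min control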
An asterisk follows results filed as active; nt = no result given; [ ] = dose if it differs, or a comment.

SMILES	ERb SRC1 inh	Plk1 PBD FP	Smad3 FoxH1 inh	ERa SRC1 pot	ERa SRC1 inh	PLK1 inh
COc1ccc(-c2nc(-c3ccc(Br)cc3)no2)c(OC)c1	9	2	-2	206*[fluorescence artefact?]	13	-8
O=C(CCCSc1nc(-c2ccco2)cc(C(F)(F)F)n1)Nc1ccc2c(c1)OCO2	-11	-11	6	98	-8	-3
COc1ccc(NC(=O)c2cc(CN3C(=O)c4ccccc4C3=O)ccc2OC)cn1	47	-9	-7	96	83*[fluorescence artefact?]	-4
CC(C)[C@@]12CC[C@]3(CC[C@@H]4[C@](C)(CCC[C@@]4(C)C(=O)O)[C@@H]3C1)[C@@H](CN)C2	nt	nt	15	nt	nt	nt
O=c1cc(-c2ccccc2)nc2n1Cc1ccccc1-2	55*[fluorescence artefact?]	-11	-22	75	34	-31
COc1ccc(CC(=O)Nc2ccc(-c3noc(-c4ccccc4OC)n3)cc2)cc1	16	-13	3	328*[fluorescence artefact?]	31	-21
CC1=c2c(oc3cc(O)c(Nc4c(C)cc(O)cc4O)c(C)c23)=CC(=O)C1=Nc1c(C)cc(O)cc1O	nt	nt	-4	nt	nt	nt
CCn1c(COc2ccc(C)cc2)nnc1SCC(=O)C(C)(C)C	-6	-4	-10	116	0	2
O=C(Nc1ccc2snnc2c1)N1CCN(c2ccccc2)CC1	-42	10	1	627*[fluorescence artefact?]	-21	-9
NC(N)=N/N=C(/c1ccc(Cl)cc1)C1CC1	nt	nt	-12	nt	nt	nt
COc1ccc(-c2nn3c(-c4ccccc4)nnc3s2)cc1	-6	-5	0	203*[fluorescence artefact?]	-2	-12
Cc1cc(C)n2c(SC/C(O)=C(\C#N)c3nc4ccccc4[nH]3)nnc2n1	69*[fluorescence artefact?]	-16	9	0	97*[fluorescence artefact?]	-6
Cc1cc(C)c2cc(C#N)c(N3CCCC3)nc2c1	25	5	7	119	51*[fluorescence artefact?]	-17
CC1(C)O[C@H]2[C@@H](O1)[C@@H](On1nnc3ccc(Cl)cc31)O[C@@H]2[C@@H]1COC(C)(C)O1	nt	nt	-1	nt	nt	nt
CCN1C(=O)/C(=C2/Sc3ccc(OC)cc3N2C)SC1=Nc1ccc(C(C)=O)cc1	31	3	6	96	36	-5
O[C@H](CNc1ccccn1)c1ccccc1	nt	nt	-16	nt	nt	nt
CN(C)c1ccc(C2N([C@H](C#N)c3ccc(N(C)C)cc3)CCCN2[C@@H](C#N)c2ccc(N(C)C)cc2)cc1 (stereo not given in full)	nt	nt	3	nt	nt	nt
CCOC(=O)c1ccc(NC(=O)CSc2nnc(-c3cccs3)n2C)cc1	-1	-15	1	149	6	-15
O=S(=O)(Cc1ccccc1)N1CCN(C/C=C/c2ccccc2)CC1	-4	3	-2	144	0	-14
COC(=O)Cn1c(=NC(=O)C2CC2)sc2c(C)cc(C)cc21	-6	12	-7	134	55*[fluorescence artefact?]	-134
O=C1C(=O)c2ccccc2C(O)=C1C(CCc1ccccc1)C1=C(O)c2ccccc2C(=O)C1=O	nt	nt	-10	nt	nt	nt
CCC(C)c1ccc(NC(=O)C2CCCN(c3ncccn3)C2)cc1 (stereo not given)	nt	6	nt	nt	nt	-9
Cc1ccc(-c2nn(CC(=O)NC(C)c3ccccc3)c(=O)c3ccccc23)cc1 (stereo not given)	1	-14	-14	207*[fluorescence artefact?]	27	-12
CC1Cc2nc(SCC(=O)Nc3ccc4c(c3)OCO4)n(CCc3ccccc3)c(=O)c2S1 (stereo not given)	12	nt	-6	104	1	nt
CC(=O)c1sc(NC(=O)c2ccco2)nc1-c1ccccc1	-5	16	-1	101	-1	13
SMILES	ERb SRC1 inh	Plk1 PBD FP	Smad3 FoxH1 inh	ERa SRC1 pot	ERa SRC1 inh	PLK1 inh
Cc1ccc(-c2n[nH]c(=S)n2/N=C/C=C\c2ccccc2[N+](=O)[O-])cc1	49	-12	1	270*[fluorescence artefact?]	52*	-16
Cc1ccc(S(=O)(=O)N[C@H](C(=O)O)C(C)C)cc1	nt	nt	-5	nt	nt	nt
Cc1cc(=O)oc2c(CN3CCCCC3)c(O)c(Cl)cc12	-17	16	-1	101	-25	-19
CCN(CC)S(=O)(=O)c1ccc(NC2c3ccccc3C(=O)N2Cc2ccc3c(c2)OCO3)cc1 (stereo not given)	-5	9	-5	99	-5	66*
CCCCN1CCc2c([nH]c3c(C)cccc23)C1=O	-10	nt	3	587*[fluorescence artefact?]	-9	nt
O=C(CCN1C(=O)c2ccccc2C1=O)Nc1ccc(F)cc1	-2	-3	-1	118	85*[fluorescence artefact?]	-2
COc1ccc(-c2ccc(-c3noc(-c4ccccc4C)n3)c(OC)n2)cc1	23	10	0	230*[fluorescence artefact?]	-3	-19
CC(NC(=O)c1cc2c(=O)n(C)c3ccccc3c2n1C)c1ccc2c(c1)OCCO2 (stereo not given)	6	-22	-11	277*[fluorescence artefact?]	19	-11
Cn1c(SCC(=O)Nc2cccc(F)c2)nnc1-c1cc2ccccc2o1	0	-9	-215	688*[fluorescence artefact?]	-32	-25
CSC(=[SH+])[N-]N=C(c1ccccn1)c1ccccn1.[Cu][Br]	nt	nt	8	nt	nt	nt
CCCCNC(=O)NNC(=O)c1ccoc1C	nt	22	nt	nt	nt	-6
Cc1onc(-c2ccccc2Cl)c1C(=O)NCc1cccnc1	2	nt	1	102	52*	nt
Cc1nccn1-c1cc(C(C)C)c(C#N)c2nc3ccccc3n12	-4	nt	6	112	-3	nt
Nc1ccc(Nc2nc(-c3ccncc3)cs2)cc1	6	-10	-5	57	23	23
O=C(O)CC[P+](c1ccccc1)(c1ccccc1)c1ccccc1	nt	nt	26	nt	nt	nt
Cc1ccc(-c2nc(CS(=O)CC(=O)NCc3ccc(Cl)cc3)c(C)o2)cc1 (stereo not given)	9	11	7	150	11	69*
c1ccc(-c2csc(N3CCCCCC3)n2)cc1	5	-17	-3	79	-2	-2
COc1cc(-c2nc(-c3ccc(NC(=O)c4ccc(Br)o4)cc3)no2)cc(OC)c1OC	33	-21	-10	227*[fluorescence artefact?]	72*[fluorescence artefact?]	-7
COc1ccc(CNC(=O)c2cc(-c3cccs3)on2)cc1	51*[fluorescence artefact?]	20	5	156	76*	6
O=C(OCC(=O)N1CCC(Cc2ccccc2)CC1)c1ccc[nH]c1=O	nt	-11	nt	nt	nt	-22
O=C(Nc1nc(-c2nc3ccccc3s2)cs1)C1COc2ccccc2O1 (stereo not given)	30	nt	10	128	68*	nt
O=C(O)CSc1ncccc1[N+](=O)[O-]	nt	nt	12	nt	nt	nt
Cc1ccccc1CN1C2=NCCN2C(=O)C2=C1CCN(Cc1ccccc1)C2	nt	nt	7	nt	nt	nt
